Data on 17 compounds can be found in PMC5540273 (PLoS ONE, 2017).

The structures appear in SMILES notation.

Among the test systems are BLK; BMPR1A; BMPR1B; BMPR2; BMX; BRAF; BRSK1; BRSK2.
Settings in all cases: concentration: 1 μM, replicates: in singlicate; n = 1
The next experiment deals with T1, BIKE.
T1 construct: gene BMP2K

Another experiment has as its system T2, BRK.
T2 construct: gene PTK6
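Further: KINOMEscan kinase panel screen.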

For the compound `COc1ccc(Nc2nccc(N3CCC(NC(=O)c4cc5ccccc5s4)C3)n2)cc1` (centres unmarked) [GSK1379738], the “%Inh” value with BIKE came to 13%; with BLK, 0%; in the experiment on BMPR1A, 0%; in the experiment on BMPR1B, 0%; in the experiment with BMPR2 it was 11%; with BMX, 0%. The “%Inh” value in the experiment on BRAF, in the experiment on BRK, in the experiment on BRSK1 and with BRSK2 was 0% throughout.

For the compound `O=C1NC(=O)C(c2ccc(Cl)cc2)=C1Nc1cccc(Cl)c1` [SB-317651], the “%Inh” value in the experiment with BIKE worked out at 0%; in the experiment on BLK it was 12%; with BMPR1A, 0%; in the experiment with BMPR1B it was 0%; with BMPR2 it was 0%; in the experiment on BMX it was 3%. The “%Inh” value in the experiment with BRAF is given as 0%; in the experiment with BRK it was 0%; in the experiment with BRSK1 it was 0%; in the experiment on BRSK2, 1%.

In the case of `CC(=O)c1c(C)c2cnc(Nc3ccc(N4CCNCC4)cn3)nc2n(C2CCCC2)c1=O`, the “%Inh” value in the experiment on BIKE amounted to 0%; with BLK it was 0%; in the experiment with BMPR1A, 15%; in the experiment on BMPR1B, 0%; in the experiment on BMPR2 it was 0%; with BMX, 0%. The “%Inh” value with BRAF, in the experiment with BRK, in the experiment on BRSK1 and in the experiment on BRSK2 was 0% in each case.

Regarding `COc1ccc(Nc2nccc(-c3ccc(NC(=O)c4cc5cc(F)ccc5[nH]4)cc3)n2)cc1` [GSK1229496], the “%Inh” value in the experiment on BIKE turned out to be 33%; in the experiment on BLK, 0%; in the experiment with BMPR1A, 0%; in the experiment with BMPR1B, 0%; in the experiment on BMPR2 it was 21%; with BMX, 16%. Moreover, the “%Inh” value in the experiment on BRAF amounted to 0%; in the experiment with BRK, 16%; in the experiment with BRSK1, 0%; in the experiment with BRSK2 it was 0%.

As to `Nc1cccc(-c2ccc3c(N)n[nH]c3c2)n1` [GSK2192730], the “%Inh” value worked out at 74% in the experiment on BIKE; 0% in the experiment with BLK; 2% in the experiment on BMPR1A; 16% in the experiment with BMPR1B; 0% with BMPR2; 1% with BMX. For the same compound, the “%Inh” value in the experiment with BRAF is recorded as 0%; in the experiment on BRK, 0%; with BRSK1, 55%; in the experiment with BRSK2, 37%.

`Cn1cncc1-c1cc2c(Nc3ccc(OCc4ccccc4)cc3)ncnc2cn1` [GW281179]: the “%Inh” value in the experiment with BIKE worked out at 4%; with BLK it was 27%; with BMPR1A it was 13%; with BMPR1B it was 0%; in the experiment on BMPR2, 8%; in the experiment on BMX it was 1%. For the same compound, the “%Inh” value was 0% in the experiment with BRAF, 19% in the experiment on BRK, 0% with BRSK1 and 2% with BRSK2.

Turning to `Cc1ccc(NC(=O)Nc2ccccc2)cc1-c1ccc(C(=O)Nc2ccncc2)cc1` [GSK1398471], the “%Inh” value in the experiment on BIKE is listed as 20%; in the experiment with BLK, 33%; with BMPR1A it was 0%; in the experiment on BMPR1B, 0%; in the experiment with BMPR2, 0%; in the experiment with BMX it was 18%. Also, the “%Inh” value in the experiment on BRAF was 32%; in the experiment with BRK it was 15%; with BRSK1 it was 9%; with BRSK2, 2%.

As for `Cc1ccc(NC(=O)c2ccc(Cl)cc2)cc1-c1ccc(C(=O)Nc2ccncc2)cc1` [GSK1398467], the “%Inh” value with BIKE turned out to be 13%; with BLK it was 1%; with BMPR1A, 0%; in the experiment on BMPR1B it was 0%; in the experiment on BMPR2 it was 0%; in the experiment on BMX, 8%. Also, the “%Inh” value in the experiment with BRAF came out at 0%; in the experiment on BRK it was 0%; with BRSK1, 0%; in the experiment on BRSK2, 18%.

Consider `COC(=O)C(NC(=O)NC1CCN(c2ccnc(Nc3ccc(F)cc3)n2)C1)c1ccccc1` (centres unmarked) [GSK1379712], for which the “%Inh” value in the experiment on BIKE is recorded as 8%; in the experiment on BLK, 0%; with BMPR1A it was 0%; with BMPR1B it was 0%; with BMPR2, 17%; in the experiment with BMX, 3%. Also, the “%Inh” value with BRAF is 9%; with BRK it was 2%; in the experiment on BRSK1 it was 12%; in the experiment with BRSK2, 0%.

On to `COc1ccc(CSc2nnc(-c3ccc4ncsc4c3)o2)cc1C(F)(F)F`, for which the “%Inh” value is recorded as 0% in the experiment on BIKE; 0% with BLK; 17% in the experiment on BMPR1A; 0% in the experiment with BMPR1B; 0% in the experiment on BMPR2; 0% with BMX. Also, the “%Inh” value with BRAF, in the experiment with BRK, in the experiment with BRSK1 and in the experiment on BRSK2 was 0% in each case.

As to `CS(=O)(=O)CCNCc1nc(-c2ccc3ncnc(Nc4ccc(OCc5ccccc5)c(Cl)c4)c3c2)cs1.Cl` [GW582764], the “%Inh” value with BIKE is reported as 0%; in the experiment on BLK it was 48%; in the experiment with BMPR1A it was 0%; in the experiment with BMPR1B, 0%; with BMPR2, 15%; in the experiment on BMX, 0%. Also, the “%Inh” value was 2% with BRAF, 3% with BRK, 0% in the experiment with BRSK1 and 0% in the experiment on BRSK2.

Turning to `CC[C@@H]1CO[C@H](C(=O)Nc2ccccc2)CN1c1cc(-c2ccc3c(N)n[nH]c3c2)nc(NC)n1` [GSK2376236], the “%Inh” value in the experiment on BIKE stood at 15%; in the experiment with BLK, 0%; in the experiment on BMPR1A, 0%; in the experiment on BMPR1B, 0%; with BMPR2, 0%; in the experiment on BMX it was 41%. The “%Inh” value came out at 0% in the experiment on BRAF, 7% in the experiment with BRK, 0% with BRSK1 and 1% in the experiment on BRSK2.

Take `CNc1nc(-c2ccc3c(N)n[nH]c3c2)cc(N2C[C@@H](C(=O)Nc3ccccc3)CC[C@H]2C)n1` [GSK2298859]: the “%Inh” value in the experiment on BIKE is reported as 36%; in the experiment with BLK it was 0%; with BMPR1A, 0%; in the experiment with BMPR1B, 0%; with BMPR2 it was 0%; in the experiment on BMX, 15%. The “%Inh” value with BRAF is listed as 0%; in the experiment with BRK it was 9%; with BRSK1, 0%; in the experiment with BRSK2, 21%.

Take `Cc1cccc2c(-c3ccncn3)c(-c3ccc(F)cc3)nn12` [GW515532]: the “%Inh” value in the experiment with BIKE is recorded as 10%; with BLK, 33%; with BMPR1A it was 0%; with BMPR1B, 0%; in the experiment on BMPR2, 0%; with BMX, 0%. Further, the “%Inh” value worked out at 22% in the experiment on BRAF, 0% in the experiment on BRK, 6% in the experiment on BRSK1 and 10% in the experiment with BRSK2.

For `Cc1cnc(N)c(/C=C/c2cncc(C(=O)NCCc3ccc(Cl)cc3Cl)c2)c1.Cl` [GSK190937], the “%Inh” value with BIKE amounted to 23%; in the experiment with BLK, 3%; in the experiment on BMPR1A, 0%; in the experiment with BMPR1B it was 0%; in the experiment on BMPR2 it was 0%; with BMX, 19%. In addition, the “%Inh” value stood at 1% in the experiment on BRAF, 7% with BRK, 0% in the experiment with BRSK1 and 0% with BRSK2.

As for `COC(=O)c1cccc(NC(=O)NC2CCN(c3ccnc(Nc4ccc(OC)cc4)n3)C2)c1` (centres unmarked) [GSK1379746], the “%Inh” value in the experiment with BIKE was 6%; with BLK it was 0%; in the experiment with BMPR1A it was 9%; with BMPR1B it was 0%; in the experiment on BMPR2, 26%; with BMX it was 3%. Besides, the “%Inh” value with BRAF came out at 7%; in the experiment on BRK, 28%; with BRSK1 it was 0%; in the experiment with BRSK2 it was 0%.

On to `Fc1ccc(-c2nc[nH]c2-c2ccncc2)cc1` [SB-217360], for which the “%Inh” value in the experiment with BIKE amounted to 0%; in the experiment on BLK, 25%; in the experiment on BMPR1A, 0%; in the experiment on BMPR1B it was 0%; with BMPR2, 22%; in the experiment with BMX, 0%. Also, the “%Inh” value with BRAF is 50%; in the experiment with BRK, 0%; with BRSK1 it was 0%; with BRSK2 it was 0%.
